Compound activity as filed in PubChem.
A549 viability: counter-screen for Nrf2 inhibitors: cytotoxicity in A549 cells; A549 ARE-Fluc cells, CellTiter-Fluor viability, 18-24 h; Potency, µM (top dose mostly 46 µM), most hits filed as inhibitors; hit rate 0.16% among 390,000; AID 504648
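A549 ARE_Fluc cells in 5% FBS OPTI-MEM were exposed to compounds in concentration-response for 18-24 h at 37 deg C. Viability was read by CellTiter-Fluor fluorescence (Ex 405/Em 525) after 30 min, before the luciferase read.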
Nrf2 activator: activators of Nrf2 (ARE) signaling; AREc32 ARE-luciferase reporter (MCF7-derived line), luminescence, 24 h; AID 624171; Potency, µM (top dose mostly 46.1 µM), usual class: activators; hit rate 0.31% among 410,000; note: nearly all actives have a fitted effect of over 65% in size
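For detection, Steady-Glo was added and plates sat 30 min at RT; before that, AREc32_Fluc cells grown overnight in OPTI-MEM/5% FBS had been treated with 23 nL compound for 24 hr at 37 deg C.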
Pin1 inhibitor: human Pin1 inhibition; Pin1 FP peptide displacement, HiFluor488, 10 min; Potency, µM (doses to about 115 µM), usual class: inhibitors; hit rate 0.009% among 390,000; AID 504891; active = well fitted inhibition curve with a large enough effect in the polarisation, with a control signal flat, not every such curve was filed as active; inconclusive = small, poorly fitted or top-dose-only effect, or effect the other way, or a change in a side signal; inactive = no such curve, though single readings can be large or run the other way; the % refers to the polarisation
Target sequence (Q13526 whole entry, looked up): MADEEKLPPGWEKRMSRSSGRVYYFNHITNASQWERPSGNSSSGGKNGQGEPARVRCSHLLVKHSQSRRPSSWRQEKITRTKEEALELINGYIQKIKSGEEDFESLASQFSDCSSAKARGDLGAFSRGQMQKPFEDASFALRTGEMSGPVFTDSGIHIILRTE
Nrf2 inh: inhibitors of Nrf2 signaling. A549 ARE-Fluc reporter, luciferase luminescence, 18-24 h. Potency, µM (doses to about 46 µM), hits mostly inhibitors. hit rate 2.1% among 360,000. AID 504444; note: nearly all actives have a fitted effect of over 60% in size
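Nrf2 function is reported as luminescence of an ARE-controlled luciferase in A549 cells. Compounds were tested at several concentrations, and a CellTiter-Fluor read on the same wells flagged cytotoxicity.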
Hits are given with their value; – = inactive; ? = inconclusive; · = no result given. Compounds with a hit are over-represented: about 2.2% of the library has one in this group of screens. Unless noted, calls come from the whole dose curve; as a rule, active = well fitted curve in the direction sought with a large enough effect; inconclusive = small, poorly fitted or top-dose-only effect, or another doubt; inactive = no such curve, though single readings can be large; an effect the other way counts as inactive or inconclusive.

SMILES	A549 viability	Nrf2 activator	Pin1 inhibitor	Nrf2 inh
CCC(=O)c1ccc(OCC(=O)N2CCN(CC(=O)Nc3ccccc3C(F)(F)F)CC2)cc1	–	–	–	16.4µM
Cc1nnc(NC(=O)c2cccn(Cc3cccc([N+](=O)[O-])c3)c2=O)s1	–	–	–	·
Cc1cc(C)c(-n2c(O)c(/C=N/NC(=O)c3ccncc3)c(=O)[nH]c2=O)c(C)c1	–	–	?	–
Cc1ccc(-c2nc3c(=O)n(C)c(=O)nc-3n(C)n2)cc1	2.91µM	·	–	3.26µM
C[C@@H](C1CC[C@@]2(O)C3=CC(=O)[C@@H]4C[C@@H](O)[C@@H](O)C[C@]4(C)[C@H]3CC[C@]12C)[C@H](O)CCC(C)(C)O (some centres undefined)	–	·	–	–
CC(=O)N1c2ccc(S(=O)(=O)NCC3CCC(C(=O)Nc4cc(C)cc(C)c4)CC3)cc2CC1C (centres undefined)	–	–	–	20.6µM
CCC1(O)C(=O)OCc2c1cc1n(c2=O)Cc2cc3c(N)cccc3nc2-1 (centres undefined)	?	–	–	0.82µM
COc1ccc(Nc2cc(C)c3cc(NC(=O)c4ccccc4Cl)ccc3n2)cc1	–	–	?	25.9µM
CC(=O)OC1CCC2(C)C(CCC3C2CC(=O)C2(C)C3CC(N3CC3)C2C(C)=O)C1 (centres undefined)	18.4µM	?	–	–
O=c1[nH]c(O)c(N=Nc2ccc(Cl)c(S(=O)(=O)Nc3ccccc3Cl)c2)c(=O)[nH]1	–	?	–	?
C[C@H]1[C@H](OC(=O)CCC(=O)NCc2ccc(C(=O)O)cc2)O[C@@H]2O[C@@]3(C)CC[C@H]4[C@H](C)CC[C@@H]1C24OO3	20.6µM	–	–	20.6µM
O=[N+]([O-])c1oc2ccc3ccccc3c2c1CCO	?	–	–	18.4µM
COc1cccc2c1cc([N+](=O)[O-])c1c(C(=O)O)cc3c(c12)OCO3	?	–	?	11.6µM
CCOc1cccc(CC(=O)NCc2ccc3c(c2)CCN3C(=O)c2cccc(C)c2)c1OCC	–	–	–	20.6µM
CC1C(OC(=O)CCC(=O)NC(C)(C)CO)O[C@H]2OC3(C)CC[C@H]4[C@H](C)CCC1C24OO3 (some centres undefined)	–	–	–	?
Cc1c(N=Nc2c(O)n(Cc3ccccc3)c(=O)[nH]c2=O)c(=O)n(-c2ccccc2)n1C	16.4µM	–	–	5.17µM
CC(C)C[C@H]1C(=O)N2CCC[C@H]2[C@]2(O)O[C@](NC(=O)C3C=C4c5cccc6[nH]c(Br)c(c56)C[C@H]4N(C)C3)(C(C)C)C(=O)N12 (some centres undefined)	?	–	?	18.4µM
O=c1[nH]c(=O)n(C2CCCCC2)c(O)c1C1=Nc2ccccc2SC(c2ccc(Cl)cc2)C1 (centres undefined)	–	–	?	–
Cc1ccc2c(c1)c(C1=c3ccccc3=NC1=O)c(O)n2C	–	11.2µM	–	?
Cc1sc(NC(=O)Cn2c(=O)oc3ccccc32)nc1-c1ccc(Cl)cc1	–	–	–	?
CCc1ccc(OCC(=O)N2CCN(CCc3ccccn3)CC2)cc1	–	–	–	–
C[C@]12CCC3C(CCC4=CC(O)CC[C@@]43/C=N/O)C1(O)CCC2C1=CC(=O)OC1 (some centres undefined)	–	–	–	?
Cc1ccc(-c2cc(-c3ccc(C)cc3)[n+](-c3ccc(C(=O)[O-])cc3)c(-c3ccc(C)cc3)c2)cc1	–	–	–	–
CC(=O)[C@H]1CCC2C3CC[C@H]4C[C@@H](O)CC[C@]4(C)C3CC[C@@]21C (some centres undefined)	–	–	–	–
C[C@H]1O[C@@H](O[C@H]2[C@@H](O)C[C@H](O[C@H]3[C@@H](O)C[C@H](O[C@H]4CC[C@@]5(C)[C@H](CC[C@@H]6[C@@H]5CC[C@]5(C)[C@@H](C7=CC(=O)OC7)CC[C@]65O)C4)O[C@@H]3C)O[C@@H]2C)C[C@H](O)[C@@H]1O	?	–	–	0.0164µM
SMILES	A549 viability	Nrf2 activator	Pin1 inhibitor	Nrf2 inh
Cn1ncnc2c(=O)n(C)c(=O)nc1-2	0.461µM	–	?	0.184µM
CCOC(=O)C1=C(CN2CCN(c3ccc(C)cc3C)CC2)NC(=O)NC1c1ccc(OC)cc1 (centres undefined)	–	–	–	14.6µM
O=C(c1ccc(N2CCCCCC2)c([N+](=O)[O-])c1)N1CCC2(CC1)OCCO2	?	–	–	23.1µM
CC(=O)O[C@H]1CC[C@@]2(C)C(=CC[C@@H]3[C@@H]2CC[C@]2(C)C(=O)CC[C@@H]32)C1	–	–	–	–
O=C(N/N=C/c1cc(Br)c(Br)s1)c1ccncc1	–	–	–	18.4µM
N#CC1=C(N)Oc2n[nH]c(-c3ccccc3)c2C1c1cccc(OC(=O)N2CCOCC2)c1 (centres undefined)	–	–	–	?
Cc1c(NS(=O)(=O)c2ccccc2)ccc([N+](=O)[O-])c1Cl	?	–	–	14.6µM
C[C@@H]1O[C@@H](O[C@H]2C[C@@H](O)[C@]3(CO)[C@H]4[C@H](O)C[C@]5(C)[C@@H](C6=CC(=O)OC6)CC[C@]5(O)[C@@H]4CC[C@]3(O)C2)[C@H](O)[C@H](O)[C@H]1O	?	–	–	0.0058µM
Cc1cn2c(=O)cc(COC(=O)c3ccccc3F)nc2s1	–	–	–	?
CC12CC[C@H]3[C@@H](CCC4(O)C[C@H](O)CCC34/C=N/NC(=O)c3ccccc3Cl)C1(O)CCC2C1=CC(=O)OC1 (some centres undefined)	–	–	–	–
CC1Cc2cc(S(=O)(=O)N(Cc3ccccc3)C(C)C)ccc2N1C(=O)C1CCC1 (centres undefined)	–	–	–	?
C[C@H]1CCC/C=C/[C@@H]2C[C@H](O)C[C@H]2[C@@H](O)/C=C/C(=O)O1	?	–	–	0.259µM
COc1ccc(Nc2nc(N)nc(CSc3nc4ccccc4s3)n2)cc1	–	–	–	20.6µM
O=C1NC2C(=CC(O)C(O)C2O)c2cc3c(cc21)OCO3 (centres undefined)	?	–	–	2.06µM
c1ccc(/N=C2\N=C(Nc3ccccn3)c3ccccc32)nc1	–	–	–	?
CN1C[C@H](C(=O)N[C@]2(C)O[C@@]3(O)[C@@H]4CCCN4C(=O)[C@H](Cc4ccccc4)N3C2=O)CC2c3cccc4[nH]cc(c34)C[C@H]21 (some centres undefined)	–	–	?	–
CC1OC(OC2C(O)CC(OC3C(O)CC(OC4CCC5(C)C(CCC6C5CCC5(C)C(C7=CC(=O)OC7)C(O)CC65O)C4)OC3C)OC2C)CC(O)C1O (centres undefined)	?	–	–	0.092µM
C=CCNc1nnc(Sc2ncccc2[N+](=O)[O-])s1	–	?	–	–
COc1ccc(-n2c(-c3ccco3)nc3c(cnn3-c3ccc(Cl)cc3)c2=O)cc1	–	–	–	25.9µM
